Records with an inconclusive call do not appear. Calls of active or inactive are those of the source. Unless noted, calls follow the shape of the dose curve; as a rule, active = well fitted curve in the direction sought with a large enough effect; inconclusive = small, poorly fitted or top-dose-only effect, or another doubt; inactive = no such curve, though single readings can be large; an effect the other way counts as inactive or inconclusive.

Experiment [1] in a line: qHTS to identify inhibitors of the type 1 interferon - major histocompatibility complex class I in skeletal muscle: primary screen against the NCATS Mechanism Interrogation Plate v5.0 (MIPE) Libary (AID 1347411). Also: nearly all actives have a fitted effect of over 65% in size. Also: potency is read from the fitted curve at half-maximal effect.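 As to activity change, negative = inhibition: plate controls were vehicle for no effect and reference inhibitor for full effect.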 The essentials: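 Immortalized human C25cl48 myoblasts with HiBit knocked into endogenous HLA-B*08:01 were stimulated with 4.0 ng/ml IFN-beta and exposed to compounds (11-point 1:3 titration, top 46 uM final) for 24 hrs at 37 C; HiBiT lytic luminescence measured.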
In general terms: Quantitative high-throughput screening tests each substance at several concentrations.

Experiment [2] in a line: Primary qHTS for inhibitors of nuclear receptor binding SET domain protein 2 (NSD2) in an isogenic RCH-ACV NSD2 p.E1099K mutant (9B) (AID 1645876). Also: nearly all actives have a fitted effect of over 70% in size. Also: potency is read from the fitted curve at half-maximal effect. As to activity change, negative = viability loss: % is scaled to controls: 0 for no effect and ±100 for the full control effect.
Experiment [3] has as its target Glutathione peroxidase 1 (Homo sapiens) (UniProt P07203). Nature of the experiment: Primary qHTS Assay for Inhibitors of Recombinant Selenoprotein Glutathione Peroxidase 1 (GPX1) (AID 1845191). Also: nearly all actives have a fitted effect of over 65% in size. A digest of the protocol:
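GR-coupled assay: compounds preincubated 30 min at room temperature with GPX1, then reaction started with CHP; final 10 nM GPX1, 1 mM GSH, 0.5 mM CHP, 0.5 mM NADPH, 100 nM GR, 0.01% BSA, pH 7.5 Tris buffer. NADPH fluorescence (340/450 nm) read at 0 and 15 min.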

For experiment [4], the target named is Phospholipid hydroperoxide glutathione peroxidase GPX4 (Homo sapiens) (UniProt P36969). Nature of the experiment: Primary qHTS Assay for Inhibitors of Recombinant Selenoprotein Glutathione Peroxidase 4 (GPX4) (AID 1845192). Also: nearly all actives have a fitted effect of over 65% in size. As to activity change, negative = inhibition: series mostly up to about 50 µM; % is scaled to controls: 0 for no effect and ±100 for the full control effect. The note with it: outcome: dose series up to 50 µM unless noted. A digest of the protocol:
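GR-coupled assay: recombinant GPX4 preincubated 30 min with compound at room temperature; final 200 nM GPX4, 1 mM GSH, 0.5 mM cumene hydroperoxide, 0.5 mM NADPH, 100 nM GR, 0.01% BSA, pH 7.5 Tris. NADPH fluorescence (340/450 nm) read at 0 and 15 min.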

A short description of experiment [5]: qHTS drug screen for cell cycle checkpoint inhibitors in PARPi-resistant BRCA-mutant ovarian cancer cell lines. (AID 1963452; calls by dose curve; also: potency is read from the fitted curve at half-maximal effect). Conditions: PEO1/OlaR viability, CellTiter-Glo luminescence, 96 h; for Z-AUC: stronger effect = lower value. The essentials:
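PEO1, PEO4 and PEO1/OlaR ovarian cancer cells, 600 per well, exposed 96 h at 37C to a dilution series. Viability read by CellTiter-Glo luminescence, normalized to DMSO and empty wells; activity summarized as Z-AUC.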

A short description of experiment [6]: NCATS anti-infectives library activity on HEK293 viability as a counter-qHTS vs the C. elegans viability qHTS (AID 1745854). Also: % is scaled to controls: 0 for no effect and ±100 for the full control effect. The essentials: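 HEK293 cells, 1500 per well, exposed 24 hr at 37C in 5% CO2 to compounds in a 1:5 titration, up to 41.7 uM final. Viability read as CellTiter-Glo luminescence after 10 min at room temperature.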
Experiment [7] is described as follows: NCATS anti-infectives library activity on the primary C. elegans qHTS viability assay (AID 1745855; calls by dose curve). A digest of the protocol:
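Viability is taken from GFP fluorescence of PE254-GFP-FLuc C. elegans imaged by laser cytometry over 7 days. Ten L1 worms per well grow at 21 °C on TOP10 E. coli capsules with titrated compound; levamisole marks toxicity.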

Where [8] appears, read: measured here: PEO1 parental Z-AUC.

Chain of Glutathione peroxidase 1 (Homo sapiens) (P07203 whole entry, looked up): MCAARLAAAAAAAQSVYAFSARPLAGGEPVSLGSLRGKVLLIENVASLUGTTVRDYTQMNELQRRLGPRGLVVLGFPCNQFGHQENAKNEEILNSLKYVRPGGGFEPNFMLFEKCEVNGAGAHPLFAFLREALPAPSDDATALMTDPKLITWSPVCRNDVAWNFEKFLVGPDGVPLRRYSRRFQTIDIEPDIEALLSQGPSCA
Chain of Phospholipid hydroperoxide glutathione peroxidase GPX4 (Homo sapiens) (P36969 whole entry, looked up): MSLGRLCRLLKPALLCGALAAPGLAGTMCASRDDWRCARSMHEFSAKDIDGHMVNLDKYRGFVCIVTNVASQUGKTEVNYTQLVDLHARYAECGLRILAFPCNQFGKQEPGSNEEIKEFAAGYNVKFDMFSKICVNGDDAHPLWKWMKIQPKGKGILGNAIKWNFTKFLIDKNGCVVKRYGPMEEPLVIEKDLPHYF

`O=C(Nc1cccc(C(F)(F)F)c1)c1cccc2cc(Oc3cc(CO)ncn3)ccc12`: the Potency result in experiment [1], in experiment [2], in experiment [3] and in experiment [4] was “inactive” each time. Also, the Z-AUC in experiment [5] was -0.478 (inactive); in experiment [5] (setting [8]), -0.0588; in experiment [5] (measured here: PEO4 Z-AUC), -0.749.

As to `COc1ccc(C(=O)N2CCN(C(=O)/C=C/c3ccc(Br)cc3)CC2)cc1`, the Potency result in experiment [1], in experiment [2], in experiment [3] and in experiment [4] was “inactive” each time. Further, the Z-AUC in experiment [5] was 1.19 (inactive); in experiment [5] (setting [8]) it was 1.01; in experiment [5] (measured here: PEO4 Z-AUC), 1.05.

On to `CC1(C(=O)O)CCC2(C)CCC3(C)C(=CC(=O)C4C5(C)CCC(OC6OC(C(=O)O)C(O)C(O)C6OC6OC(C(=O)O)C(O)C(O)C6O)C(C)(C)C5CCC43C)C2C1` (centres undefined), for which the Potency result in experiment [1], in experiment [2], in experiment [3] and in experiment [4] was “inactive” each time. In addition, the values for the Z-AUC in experiment [5], in experiment [5] (setting [8]) and in experiment [5] (measured here: PEO4 Z-AUC) were -0.447 (inactive), 1.94 and 1.74, respectively.

Take `Cc1cc(Nc2cc(N)ncn2)c(=O)n2c1C(=O)NC21CCCCC1`: the Potency result in experiment [1], in experiment [6], in experiment [3] and in experiment [4] was “inactive” throughout. Further, the Potency in experiment [2] was 2570 nM (active). The Z-AUC is -0.649 (inactive) in experiment [5], 0.752 in experiment [5] (setting [8]) and 0.801 in experiment [5] (measured here: PEO4 Z-AUC).

Consider `Fc1ccc(-c2csc3ncnc(NCc4ccc5c(c4)OCO5)c23)cc1`, for which the Potency result in experiment [1], in experiment [3] and in experiment [4] was “inactive” each time. Moreover, the Potency in experiment [2] is 8330 nM (active). Moreover, the Z-AUC in experiment [5] was 0.367 (inactive); in experiment [5] (setting [8]), 0.157; in experiment [5] (measured here: PEO4 Z-AUC), 0.314.

Take `COc1ccc2[nH]c(C(=O)N3CCC(CC(C)(C)O)CC3)cc2c1`: the Potency entry in experiment [1], in experiment [2], in experiment [3] and in experiment [4] was “inactive” throughout. Besides, the Z-AUC is 0.0283 (inactive) in experiment [5], 0.0965 in experiment [5] (setting [8]) and 0.395 in experiment [5] (measured here: PEO4 Z-AUC).

Consider `Cc1c(-c2cnccn2)ssc1=S`, for which the Potency result in experiment [1], in experiment [6], in experiment [7] and in experiment [3] was “inactive” throughout. Further, in experiment [2], the Potency was 16600 nM (active). Besides, the Z-AUC in experiment [5] is -0.037 (inactive); in experiment [5] (setting [8]), 0.595; in experiment [5] (measured here: PEO4 Z-AUC), 0.421.

As to `CC(=O)N1CCN(c2ccc(NC(=O)Cc3cnc(-c4ccnc(F)c4)c(C)c3)nc2)CC1`, the Potency entry in experiment [1], in experiment [2], in experiment [3] and in experiment [4] was “inactive” throughout. Moreover, the Z-AUC in experiment [5] is 1.31 (inactive); in experiment [5] (setting [8]), 1.23; in experiment [5] (measured here: PEO4 Z-AUC), 0.947.

Consider `Cc1cc(O)cc2c1[C@]1(C)CC[C@H]3C(C)(C)CCC[C@]3(C)[C@H]1C2`, for which the activity change, negative = inhibition in experiment [1] is -19.8% [at 5.1 µM] (inactive). In experiment [2], the activity change, negative = viability loss is -32.6% [at 4.96 µM] (inactive). Besides, the outcome in experiment [4] was “inactive [at 4.52 µM]”. For the same molecule, the Z-AUC in experiment [5] is 1.24 (inactive); in experiment [5] (setting [8]) it was 0.915; in experiment [5] (measured here: PEO4 Z-AUC), 1.

`COc1ccccc1C(=O)Nc1cc2c(cc1N1CCCCC1)n(C)c(=O)n2C`: the Potency entry in experiment [1], in experiment [2], in experiment [3] and in experiment [4] was “inactive” throughout. Also, the Z-AUC in experiment [5] is 1.08 (inactive); in experiment [5] (setting [8]), 0.729; in experiment [5] (measured here: PEO4 Z-AUC), 0.646.

Consider `C/C=C1\NC(=O)[C@H]2CSSCC/C=C\[C@H](CC(=O)N[C@H](C(C)C)C(=O)N2)OC(=O)[C@H](C(C)C)NC1=O`, for which the Potency in experiment [1] is 10.4 nM (active); in experiment [2], 7.4 nM (active); in experiment [5], 4.9 nM (active). The Potency result in experiment [3] was “inactive”. The values for the Z-AUC in experiment [5] (setting [8]) and in experiment [5] (measured here: PEO4 Z-AUC) were -3.43 and -3.56, respectively.

As to `C[C@H]1CNCCCN1S(=O)(=O)c1cccc2cncc(F)c12`, the Potency result in experiment [1], in experiment [2], in experiment [3] and in experiment [4] was “inactive” each time. In addition, the Z-AUC is -0.978 (inactive) in experiment [5], -0.15 in experiment [5] (setting [8]) and 0.771 in experiment [5] (measured here: PEO4 Z-AUC).

Consider `CC1Cc2ccccc2N1C(=O)Cc1nc(N2CCOCC2)cc(=O)[nH]1` (centres undefined), for which the Potency result in experiment [1], in experiment [3] and in experiment [4] was “inactive” throughout. Also, the Potency in experiment [2] is 5250 nM (active). In addition, the Z-AUC is -1.34 (inactive) in experiment [5], -0.404 in experiment [5] (setting [8]) and -0.574 in experiment [5] (measured here: PEO4 Z-AUC).

In the case of `O=c1ncccn1[C@@H]1O[C@H](CO)[C@@H](O)[C@H]1O`, the Potency entry in experiment [1], in experiment [2], in experiment [3] and in experiment [4] was “inactive” each time. For the same molecule, the Z-AUC was -0.938 (inactive) in experiment [5], -0.911 in experiment [5] (setting [8]) and -1.39 in experiment [5] (measured here: PEO4 Z-AUC).

`COc1ccc(-c2oc3c(CC=C(C)C)c(OC4O[C@H](CO)[C@@H](O)[C@H](O)[C@H]4O)cc(O)c3c(=O)c2OC2O[C@@H](C)[C@H](O)[C@@H](O)[C@H]2O)cc1` (some centres undefined): the Potency entry in experiment [1], in experiment [2], in experiment [3] and in experiment [4] was “inactive” throughout. Besides, the Z-AUC in experiment [5] is 0.153 (inactive); in experiment [5] (setting [8]) it was 0.0996; in experiment [5] (measured here: PEO4 Z-AUC), 0.222.

On to `NC(CC1c2ccccc2Oc2ccccc21)(C(=O)O)C1CC1C(=O)O` (centres undefined), for which the Potency result in experiment [1], in experiment [2], in experiment [3] and in experiment [4] was “inactive” throughout. Besides, the results for the Z-AUC in experiment [5], in experiment [5] (setting [8]) and in experiment [5] (measured here: PEO4 Z-AUC) were -0.154 (inactive), 0.493 and 0.591, respectively.

For the molecule `C/C(=N\NC(=S)N1CCC1)c1ccccn1`, the Potency entry in experiment [1], in experiment [3] and in experiment [4] was “inactive” throughout. Further, the Potency in experiment [2] was 10.5 nM (active). In addition, the results for the Z-AUC in experiment [5], in experiment [5] (setting [8]) and in experiment [5] (measured here: PEO4 Z-AUC) were -0.969 (inactive), -1.12 and -1.07, respectively.
